The list is not random: actives were taken first. Their share in the collection is about 17%.
DT40 TDP1 no CPT = qHTS for Inhibitors of human tyrosyl-DNA phosphodiesterase 1 (TDP1): qHTS in cells in absence of CPT; Potency, µM (doses to about 46.2 µM), for the others: at the top dose activity change, negative = growth inhibition, usual class: inhibitors; DT40 Tdp1-/- hTDP1 cells, no CPT, ATP luminescence, 48 h; hit rate 15% among 420,000; AID 686978, 2013; further: on the % scale 0 is the no-effect control and ±100 the full control effect; nearly all actives have a fitted effect of over 55% in size
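DT40 Tdp1-/-;hTDP1 cells, no CPT (DMSO vehicle only), 400 cells/well; compounds pin-transferred; ≥48 hr, 37 °C; CellTiter-Glo 30 min RT dark, luminescence read.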
HepG2 tox = HepG2 cytotoxicity, counter-screen for TGF-b inhibitors; HepG2 CAGA-GFP viability, ATP luminescence, 18 h; Potency, µM (highest dose often 46.1 µM), without a hit: top-dose activity change, negative = cytotoxicity, actives largely listed as cytotoxic; hit rate 0.76% among 410,000
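CellTiter-Glo luminescence gave cytotoxicity after 18 hours at 37 degrees C. The cells were HepG2 CAGA-GFP in 1% FBS DMEM, stimulated with 500 pg/mL TGF-beta after compound addition. %Activity was normalised to no-cell wells (complete cell-killing) and DMSO (no toxicity), and curves were fitted and classified.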
HT1080-NT tox = kills 2HG-producing HT-1080-NT fibrosarcoma cells; HT-1080-NT fibrosarcoma viability, CellTiter-Glo ATP luminescence, 48 h; hit rate 1.6% among 360,000; Potency, µM (highest dose often 46.1 µM), for the others: top-dose activity, negative = less viability, hits mostly cytotoxic; AID 686970;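 further: NT is the 2HG producing partner of a matched IDH1 knockdown line; 0% = DMSO-treated cells and -100% = media-only wells without cells; nearly all actives have a fitted effect of over 55% in size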
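Viability of the 2HG-overproducing fibrosarcoma line after 48 hours of compound exposure at 37 degrees C was determined by luminescence with CellTiter-Glo, and concentration-effect curves were then fitted and categorized.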
HT1080 IDH1KD tx = toxicity to HT-1080 IDH1 knockdown cells (counter line). HT-1080 IDH1 knockdown viability, ATP luminescence, 48 h. Potency, µM (doses to about 46.1 µM), for the others: top-dose activity, negative = toxicity, most hits filed as cytotoxic. hit rate 2% among 360,000;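 further: 0% = DMSO wells and -100% = cell-free medium wells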
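Cytotoxicity counter-line: IDH1KD HT-1080, 48 h, CellTiter-Glo. Curves classed by r2, magnitude and activity.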
TGFb inhibitor = blocks TGF-b signaling. HepG2 CAGA-GFP TGF-b/SMAD3 reporter, GFP fluorescence, 18 h; TGF-beta stimulated, 500 pg/mL final. hit rate 1.2% among 410,000. Potency, µM (top dose mostly 46.1 µM), inactives show at the highest dose activity, negative = inhibition, usual class: inhibitors; further: on the % scale 0 is the no-effect control and ±100 the full control effect; nearly all actives have a fitted effect of over 65% in size
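Inhibition was scored as loss of TGF-beta-induced (500 pg/mL final, 18 hours, 37 degrees C) GFP in HEPG2 cells carrying a CAGA-GFP reporter, in DMEM with 1% FBS. Well GFP was summed per cell; Activity was normalised to unstimulated and stimulated DMSO wells, then concentration-response fitting.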
TDP1 cell CPT = growth inhibition of DT40 Tdp1-/-;hTDP1 cells with camptothecin (screen for TDP1 inhibitors); hit rate 12% among 420,000; Potency, µM (titrated, usually from 46.2 µM), without a hit: at the highest dose activity change, negative = growth inhibition, most hits filed as inhibitors; chicken DT40 Tdp1-/-;hTDP1 cells + 20 nM CPT, ATP luminescence, 48 h; AID 686979; further: on the % scale 0 is the no-effect control and ±100 the full control effect; nearly all actives have a fitted effect of over 55% in size
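Cell growth measured by CellTiter-Glo luminescence after a minimum 48 h, 37 C compound exposure with 20 nM CPT in Tdp1-knockout DT40 cells stably expressing hTDP1, seeded 400/well; qHTS titration format.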
* marks the source's active call; other numbers are inactive results. The call rests on the fitted dose curve; in most records, active means well fitted curve in the direction sought with a large enough effect; inconclusive means small, poorly fitted or top-dose-only effect, or another doubt; inactive means no such curve, though single readings can be large; an effect the other way counts as inactive or inconclusive. Potency means the concentration at half of the fitted maximal effect.

Screening COc1ccccc1NC(=O)N(Cc1ccco1)C1CCN(C(C)=O)CC1 returned DT40 TDP1 no CPT inconclusive, HepG2 tox -2.5%, TGFb inhibitor -16.9% and TDP1 cell CPT -24.9%.
N#CC1c2ccccc2C=CN1C(=O)c1ccc(N(CCCl)CCCl)cc1 (configuration not stated) was read as DT40 TDP1 no CPT 18.4µM*, HepG2 tox -6.9%, HT1080-NT tox -9.3%, HT1080 IDH1KD tx -16.1%, TGFb inhibitor -11.5% and TDP1 cell CPT 23.1µM*.
O=C(COc1ccc(Cl)cc1)N(c1ccc(Cl)cc1)C1CN2CCC1CC2 (configuration not stated) was read as DT40 TDP1 no CPT 16.4µM*, HepG2 tox -97.4%, HT1080-NT tox 16.4µM*, HT1080 IDH1KD tx 14.6µM*, TGFb inhibitor 14.1µM* and TDP1 cell CPT inconclusive.
`CN(C)CCNC(=O)c1cccn(Cc2cccc(C(F)(F)F)c2)c1=O` gave DT40 TDP1 no CPT inconclusive, HepG2 tox 6.4%, HT1080-NT tox 8.0%, HT1080 IDH1KD tx 0.0%, TGFb inhibitor inconclusive and TDP1 cell CPT 23.1µM*.
For CCCCCSc1cc(OC)c(CCN)cc1OC the results were DT40 TDP1 no CPT 2.91µM*, HepG2 tox -101.0%, HT1080-NT tox inconclusive, HT1080 IDH1KD tx inconclusive, TGFb inhibitor inconclusive and TDP1 cell CPT 5.8µM*.
For O=C1NCN(c2ccccc2)C12CCN(C(c1ccnc3ccccc13)c1nnnn1-c1ccc3c(c1)OCCO3)CC2 (configuration not stated) the results were DT40 TDP1 no CPT 16.4µM*, HepG2 tox -14.9%, HT1080-NT tox inconclusive, HT1080 IDH1KD tx inconclusive, TGFb inhibitor inconclusive and TDP1 cell CPT inconclusive.
For CCCCC(=O)Nc1c(C(=O)N2CCN(c3ccccc3F)CC2)oc2ccccc12 the results were DT40 TDP1 no CPT 9.2µM*, HepG2 tox -24.7%, TGFb inhibitor inconclusive and TDP1 cell CPT 14.6µM*.
CC(C)N(Cc1nccn1C)C(=O)CCc1nnc(CCCc2ccccc2)o1 was read as DT40 TDP1 no CPT inconclusive, HepG2 tox -7.4%, HT1080-NT tox 4.7%, HT1080 IDH1KD tx 3.2%, TGFb inhibitor -25.1% and TDP1 cell CPT -0.8%.
For CC(C)OP(=O)(OC(C)C)C(NCc1ccccc1)c1ccccc1 (configuration not stated) the results were DT40 TDP1 no CPT 23.1µM*, HepG2 tox -26.4%, HT1080-NT tox 1.0%, HT1080 IDH1KD tx 0.5%, TGFb inhibitor -3.2% and TDP1 cell CPT inconclusive.
For Cc1ccc(Cn2cccc(C(=O)Nc3ccc4c(c3)OCO4)c2=O)cc1 the results were DT40 TDP1 no CPT -17.4%, HepG2 tox -3.0%, TGFb inhibitor -4.3% and TDP1 cell CPT -23.8%.
COc1ccccc1CCNC1CCCCCC1 was read as DT40 TDP1 no CPT -29.8%, HepG2 tox -15.3%, HT1080-NT tox -9.5%, HT1080 IDH1KD tx -13.3%, TGFb inhibitor 17.1% and TDP1 cell CPT inconclusive.
Screening O=C(O)Cc1ccc(OCCNC[C@H](O)c2ccccc2)cc1 returned DT40 TDP1 no CPT inconclusive and TDP1 cell CPT -16.7%.
C[C@H]1CCC[C@@H](O)CCC/C=C/c2cc(O)cc(O)c2C(=O)O1 was read as DT40 TDP1 no CPT 20.6µM*, HepG2 tox -56.8%, HT1080-NT tox inconclusive, HT1080 IDH1KD tx 8.91µM*, TGFb inhibitor inconclusive and TDP1 cell CPT inconclusive.
For Cc1oc(-c2ccccc2Cl)nc1CN1C(=O)CN=C(c2ccccc2)c2cc(Cl)ccc21 the results were DT40 TDP1 no CPT inconclusive, HepG2 tox 4.9%, TGFb inhibitor -0.9% and TDP1 cell CPT inconclusive.
